Results filed as inconclusive are left out. Activity calls are given as the source filed them. Unless noted, calls follow the shape of the dose curve; as a rule, active = well fitted curve in the direction sought with a large enough effect; inconclusive = small, poorly fitted or top-dose-only effect, or another doubt; inactive = no such curve, though single readings can be large; an effect the other way counts as inactive or inconclusive.

In assay [1] the target is Lysosomal acid glucosylceramidase (Homo sapiens) (UniProt P04062). The experiment in a line: Glucocerebrosidase-p2 (AID 348; in the data active = potency below about 10 µM; also: potency is read from the fitted curve at half-maximal effect). As to conditions: purified GBA, blue fluorogenic substrate, 40 min. Put shortly:
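Compounds titrated from 0.6 nM upwards against 0.2 nM enzyme in pH 5.9 citric acid/KH2PO4, taurocholate, tween-20; blue fluorogenic substrate 80 uM, 40 min room temperature, stopped and read Ex 365/Em 440 for AC50.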

Assay [2] can be described thus: AP1 Signaling Pathway (AID 357; active = well fitted curve in either direction with a large enough effect, not every such curve was filed as active;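 also: ME-180 reporter cells stimulated with EGF at its EC50 level; % is scaled to controls: 0 for no effect and ±100 for the full control effect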). As to conditions: ME-180 AP-1-bla reporter, EGF-induced, beta-lactamase ratio, 5 h; at 7.69 µM (top of the series) unless noted. The method in brief: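 Beta-lactamase reporter under AP-1 response element, ME-180 background. Stimulus: EC50 EGF. Compound exposure 5 h, 37 °C. Detection: CCF4, 2.5 h RT, 460/530 nm. Values: AC50 from titration.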

Assay [3] concerns the target Cytochrome P450 1A2 (Homo sapiens) (UniProt P05177). The experiment in a line: p450-cyp1a2 (AID 410; calls by dose curve; also: potency is read from the fitted curve at half-maximal effect). As to conditions: recombinant CYP1A2, luciferin-ME demethylation, luminescence; series mostly up to 57 µM. The method in brief:
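20nM CYP1A2 with 100uM Luciferin-ME (at Km) in 100mM KPO4; compound preincubated 10 min, NADPH regeneration added, 60 min at room temperature. Luciferin quantified by luminescence after detection reagent; normalized to 57 uM furafylline.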

Assay [4] is described as follows: NFAT Signaling Pathway (AID 444; active = well fitted curve in either direction with a large enough effect, not every such curve was filed as active;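 also: carbachol stimulus at about its EC50 of 1 µM final; % is scaled to controls: 0 for no effect and ±100 for the full control effect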). As to conditions: Jurkat NFAT-bla M1, carbachol, beta-lactamase ratio, 5 h; at 7.69 µM (top of the series) unless noted. The method in brief: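 Jurkat cells carrying an NFAT-driven β-lactamase reporter and co-transfected muscarinic M1 receptor were treated with compound plus carbachol (1 uM final, an EC50 level) for 5 h at 37 °C. CCF4 loading followed for 1 h at RT; 460/530 nm ratio gave %activity.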

Assay [5] can be described thus: Stat Signaling Pathway (AID 446; active = well fitted curve in either direction with a large enough effect, not every such curve was filed as active;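 also: ME-180 cervical cancer cells given 40 pM IL-6 alongside compound; SIE-controlled beta-lactamase reporter measured as 460/530 nm FRET emission ratio; % is scaled to controls: 0 for no effect and ±100 for the full control effect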). As to conditions: ME-180 SIE beta-lactamase reporter, IL-6 stimulated, 5 h; at 7.69 µM (top of the series) unless noted. Put shortly:
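Screening format detects activators and inhibitors alike: ME-180 SIE-bla cells stimulated at 40 pM IL-6 for 5 hrs with compound, then dual-emission beta-lactamase read at 405 nm excitation.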

Assay [6] deals with Glucocorticoid receptor (Homo sapiens) (UniProt P04150). The experiment in a line: GR-GFP Redistribution (AID 450;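 active = compounds whose dose series gives a full or clear partial fitted curve of increased nuclear translocation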; also: potency is read from the fitted curve at half-maximal effect). As to conditions: U2OS GR-GFP nuclear translocation, laser cytometry, 2 h.
Chain of Glucocorticoid receptor (Homo sapiens) (P04150 whole entry, looked up): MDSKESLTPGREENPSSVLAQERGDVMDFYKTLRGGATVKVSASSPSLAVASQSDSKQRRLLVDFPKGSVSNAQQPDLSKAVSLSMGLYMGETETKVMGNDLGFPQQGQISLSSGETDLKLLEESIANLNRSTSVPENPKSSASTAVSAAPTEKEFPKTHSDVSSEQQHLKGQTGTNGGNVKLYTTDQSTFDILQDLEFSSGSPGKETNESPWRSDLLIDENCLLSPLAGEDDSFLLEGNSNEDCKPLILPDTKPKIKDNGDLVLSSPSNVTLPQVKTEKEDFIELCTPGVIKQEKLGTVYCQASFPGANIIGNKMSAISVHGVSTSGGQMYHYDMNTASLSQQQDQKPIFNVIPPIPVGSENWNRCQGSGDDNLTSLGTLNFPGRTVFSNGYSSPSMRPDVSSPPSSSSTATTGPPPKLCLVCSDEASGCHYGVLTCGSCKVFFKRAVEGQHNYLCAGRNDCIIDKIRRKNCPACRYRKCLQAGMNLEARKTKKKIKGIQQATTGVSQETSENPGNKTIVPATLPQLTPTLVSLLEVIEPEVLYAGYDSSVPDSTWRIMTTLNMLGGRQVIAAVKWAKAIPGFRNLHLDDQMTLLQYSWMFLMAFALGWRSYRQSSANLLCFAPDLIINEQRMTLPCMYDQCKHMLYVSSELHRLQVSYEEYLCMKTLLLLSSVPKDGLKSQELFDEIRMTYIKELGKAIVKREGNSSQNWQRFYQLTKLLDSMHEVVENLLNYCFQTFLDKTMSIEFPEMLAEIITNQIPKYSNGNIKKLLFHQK
The target is the same in assay [7]. The experiment in a line: GR-EFC Redistribution (AID 451; calls by dose curve; also: potency is read from the fitted curve at half-maximal effect). As to conditions: CHO-K1 GR-EFC translocation, beta-gal luminescence, 2 h. Put shortly:
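CHO-K1 cells stably expressing nuclear-localized β-gal enzyme acceptor and GR fused C-terminally to the enzyme donor fragment; ligand-driven nuclear translocation restores β-gal by complementation. Compounds titrated up to 46 uM final, 2 h at 37 °C; luminescence read.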

Assay [8] concerns the target Mitogen-activated protein kinase 10 (Mus musculus) (UniProt Q61831). The experiment in a line: JNK3 AlphaScreen Assay (AID 530; active = well fitted curve in either direction with a large enough effect, not every such curve was filed as active;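 also: kinase came from lysate of stimulated human HepG2 cells; signal reports phosphorylation of biotinylated GST-cJun 1-79 at Ser73 with 10 µM ATP; % is scaled to controls: 0 for no effect and ±100 for the full control effect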). As to conditions: JNK3 lysate, c-Jun phosphorylation; series mostly up to 57.1 µM. The method in brief: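 Inhibitors reduce antibody binding to phosphorylated biotin-cJun, lowering AlphaScreen luminescence. Lysates from HepG2 cells pre-activated by IL-1beta plus TNF-alpha supplied JNK3; compounds were titrated.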
A general note: Bead proximity is the source of the signal in Alpha formats.

Assay [9] has as its target 3',5'-cyclic-AMP phosphodiesterase 4B (Homo sapiens) (UniProt Q07343). The experiment in a line: qHTS Assay for Inhibitors of PDE-IV (AID 607; active = well fitted activation curve with a large enough effect in the main read-out, with a control signal flat, not every such curve was filed as active; also: % of control where 0% means no effect). As to conditions: HEK293 ACTOne CNG channel cells, membrane potential fluorescence; series mostly up to 22.9 µM. Put shortly: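 The readout is membrane depolarisation from a cAMP-sensing CNG channel, detected with a potential dye at ex 535/em 590. Cells were HEK293-derived (endogenous PDE-IV) at 1000 cells/well, titrated up to 22.9 uM final.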

Assay [10] addresses Cytochrome P450 3A4 (Homo sapiens) (UniProt P08684). The experiment in a line: qHTS Assay for Inhibitors and Substrates of Cytochrome P450 3A4 (AID 884). Also: potency is read from the fitted curve at half-maximal effect; nearly all actives have a fitted effect of over 50% in size. As to conditions: recombinant CYP3A4, Luciferin-PPXE luminescence; series mostly up to 57.1 µM. The method in brief: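 20 nM human CYP3A4 with 25 uM Luciferin-PPXE (at KM) in 200 mM KPO4, preincubated 10 min with compound; NADPH regeneration started a 60 min RT reaction. Luciferin detected by luminescence, normalized to 57 uM ketoconazole as full inhibition.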
Background: Quantitative high-throughput screening tests each substance at several concentrations.

Assay [11] shares this target. The experiment in a line: qHTS Assay for Activators of Cytochrome P450 3A4 (AID 885). Also: nearly all actives have a fitted effect of over 65% in size. As to conditions: recombinant CYP3A4, Luciferin-PPXE luminescence, 60 min; series mostly up to 57.1 µM. Put shortly:
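Steps: enzyme/substrate mix dispensed; compound added, 10 min RT; NADPH regeneration solution added, 60 min RT; luciferin detection buffer stops reaction; 20 min later luminescence measured.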

Assay [12] concerns the target Cytochrome P450 2C19 (Homo sapiens) (UniProt P33261). The experiment in a line: qHTS Assay for Inhibitors and Substrates of Cytochrome P450 2C19 (AID 899). Also: potency is read from the fitted curve at half-maximal effect; nearly all actives have a fitted effect of over 60% in size. As to conditions: recombinant CYP2C19, luciferin-H EGE luminescence; series mostly up to 57.1 µM. The method in brief: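 In 50mM KPO4, the reaction held 5nM enzyme and KM-level (10uM) Luciferin-H EGE; it ran 60 min at 37C after NADPH regeneration and a 10 min compound preincubation. Luminescence values were scaled to 57uM ketoconazole as complete inhibition.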

The nature of assay [13]: Confirmation and Secondary Assay for Modulators of Hemoglobin Beta Chain Splicing at IVS2 654 locus (AID 910). Also: % of control where 0% means no effect. As to conditions: HeLa EGFP-654 splicing reporter, GFP fluorescence, 48 h; series mostly up to 38.3 µM. The method in brief: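 HeLa cells stably carrying EGFP interrupted by mutant beta-globin IVS2-654 intron (CMV-driven) were treated with compound for 2 days at 37C; corrected splicing was scored as total peak GFP intensity per well (488 nm excitation, 500-520 nm emission).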

Assay [14] can be described thus: Confirmation and Secondary Assay for Modulators of Hemoglobin Beta Chain Splicing at IVS2 705 locus (AID 930).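 Also: HeLa cells stably expressing the EGFP-705 splicing reporter; GFP fluorescence per well restored by corrected splicing of the IVS2-705 intron in EGFP; % of control where 0% means no effect.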 As to conditions: HeLa EGFP-705 splicing reporter, GFP fluorescence, 48 h; series mostly up to 38.3 µM. Put shortly:
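HeLa cells stably carrying EGFP interrupted by mutant beta-globin intron 2 (IVS2-705) treated 2 days at 37C with compound; 500 nM antisense PNA as control. Correct splicing read as total peak GFP intensity per well by laser-scanning cytometry.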

Assay [15] in a line: qHTS Assay for Lipid Storage Modulators (AID 1519; calls by dose curve). As to conditions: Drosophila S3 cells, BODIPY lipid droplet/cell ratio, laser cytometry, cells loaded with oleic acid; for activity change, negative = inhibition: at 57.5 µM (top of the series). The method in brief:
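Cells seeded at 5,000 per well were treated with compounds over a concentration series and loaded with oleic acid (400 uM, as added). Lipid droplet fluorescence (488 nm excitation, 500-530 nm channel) was read by laser-scanning cytometry and normalized to 20 uM Triacsin C.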

In assay [16] the target is Ubiquitin carboxyl-terminal hydrolase 1 (Homo sapiens) (UniProt O94782). The experiment in a line: Inhibitors of USP1/UAF1: Pilot qHTS (AID 504865).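 Also: rhodamine fluorescence freed from ubiquitin-rhodamine substrate followed over time; top concentration of the series differs between compounds; % is scaled to controls: 0 for no effect and ±100 for the full control effect; nearly all actives have a fitted effect of over 35% in size.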 As to conditions: purified USP1/UAF1, Ub-rhodamine cleavage fluorescence; series mostly up to 54.9 µM. The method in brief: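 USP1/UAF1 complex at 1 nM preincubated 15 min at room temperature with compound, then Ub-Rho substrate added at 150 nM final. Fluorescence (480/540 nm) read kinetically in 50 mM HEPES pH 7.8, 0.5 mM EDTA, 1 mM TCEP, 0.1 mg/ml BSA, 0.01% Tween-20.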
Chain of Ubiquitin carboxyl-terminal hydrolase 1 (Homo sapiens) (O94782 whole entry, looked up): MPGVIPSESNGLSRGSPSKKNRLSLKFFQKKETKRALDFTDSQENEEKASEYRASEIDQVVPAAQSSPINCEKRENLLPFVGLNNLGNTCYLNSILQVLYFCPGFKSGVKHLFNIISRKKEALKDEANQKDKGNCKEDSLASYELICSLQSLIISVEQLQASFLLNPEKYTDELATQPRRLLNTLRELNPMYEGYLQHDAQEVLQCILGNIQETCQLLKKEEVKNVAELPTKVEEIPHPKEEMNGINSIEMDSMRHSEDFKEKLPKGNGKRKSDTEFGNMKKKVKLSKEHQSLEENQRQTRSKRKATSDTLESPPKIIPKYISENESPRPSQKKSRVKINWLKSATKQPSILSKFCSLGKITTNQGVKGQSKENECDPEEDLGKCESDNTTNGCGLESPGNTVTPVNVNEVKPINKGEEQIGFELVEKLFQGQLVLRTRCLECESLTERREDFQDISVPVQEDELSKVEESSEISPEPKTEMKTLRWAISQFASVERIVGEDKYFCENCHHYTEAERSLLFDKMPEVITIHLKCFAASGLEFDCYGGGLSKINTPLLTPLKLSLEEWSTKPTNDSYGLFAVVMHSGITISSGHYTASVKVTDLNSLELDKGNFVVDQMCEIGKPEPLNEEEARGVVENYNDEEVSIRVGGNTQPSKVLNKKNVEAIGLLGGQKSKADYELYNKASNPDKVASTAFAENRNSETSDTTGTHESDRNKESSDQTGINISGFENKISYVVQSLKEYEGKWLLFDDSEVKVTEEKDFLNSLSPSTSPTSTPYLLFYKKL

Assay [17] in a line: Primary qHTS for small molecule stabilizers of the endoplasmic reticulum resident proteome: Secreted ER Calcium Modulated Protein (SERCaMP) assay (AID 1508630). Also: % is scaled to controls: 0 for no effect and ±100 for the full control effect. As to conditions: SH-SY5Y GLuc-SERCaMP (Gaussia luciferase released on ER calcium loss) secretion, thapsigargin, luminescence; series mostly up to 38.4 µM. Put shortly:
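GLuc-SERCaMP-expressing SH-SY5Y cells, pretreated 16 h with compound, are challenged with thapsigargin to empty ER calcium stores; after 4 h, coelenterazine is added directly to the medium and luminescence is imaged.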

Assay [18] addresses Dual specificity protein kinase CLK4 (Homo sapiens) (UniProt Q9HAZ1). The experiment in a line: qHTS Assay for Inhibitors of CDC-like Kinase 4 (ADP-FP Assay) (AID 1795). Also: % is scaled to controls: 0 for no effect and ±100 for the full control effect; nearly all actives have a fitted effect of over 60% in size. As to conditions: Transcreener ADP fluorescence polarization; series mostly up to 50 µM. Put shortly: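 Recombinant Clk4 (6.25 nM) phosphorylated 100 uM RS repeat peptide with 1 uM ATP in 25 mM Tris pH 7.5, 10 mM MgCl2, 0.5 mM EGTA, 2.5 mM DTT, 0.01% Triton X-100 for 1 h. ADP was detected by Transcreener ADP2 competitive fluorescence polarization after 30 min at room temperature.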

The mark [19] stands for this setting: measured here: cell count channel max response.
The mark [20] stands for this setting: measured here: lipid channel max response.

Chain of Cytochrome P450 1A2 (Homo sapiens) (P05177 whole entry, looked up): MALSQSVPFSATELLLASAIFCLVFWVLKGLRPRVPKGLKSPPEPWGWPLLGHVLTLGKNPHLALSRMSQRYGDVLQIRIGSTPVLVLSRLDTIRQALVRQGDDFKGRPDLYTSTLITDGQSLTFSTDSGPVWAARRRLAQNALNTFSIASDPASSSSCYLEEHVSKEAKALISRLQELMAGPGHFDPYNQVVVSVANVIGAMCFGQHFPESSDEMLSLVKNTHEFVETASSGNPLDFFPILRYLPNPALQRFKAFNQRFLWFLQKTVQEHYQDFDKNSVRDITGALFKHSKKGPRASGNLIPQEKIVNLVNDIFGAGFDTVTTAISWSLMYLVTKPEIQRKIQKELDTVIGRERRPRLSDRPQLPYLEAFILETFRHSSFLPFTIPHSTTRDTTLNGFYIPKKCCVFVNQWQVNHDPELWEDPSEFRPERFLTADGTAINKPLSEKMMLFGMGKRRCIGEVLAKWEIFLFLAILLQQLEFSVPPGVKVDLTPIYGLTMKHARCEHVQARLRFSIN
Chain of Lysosomal acid glucosylceramidase (Homo sapiens) (P04062 whole entry, looked up): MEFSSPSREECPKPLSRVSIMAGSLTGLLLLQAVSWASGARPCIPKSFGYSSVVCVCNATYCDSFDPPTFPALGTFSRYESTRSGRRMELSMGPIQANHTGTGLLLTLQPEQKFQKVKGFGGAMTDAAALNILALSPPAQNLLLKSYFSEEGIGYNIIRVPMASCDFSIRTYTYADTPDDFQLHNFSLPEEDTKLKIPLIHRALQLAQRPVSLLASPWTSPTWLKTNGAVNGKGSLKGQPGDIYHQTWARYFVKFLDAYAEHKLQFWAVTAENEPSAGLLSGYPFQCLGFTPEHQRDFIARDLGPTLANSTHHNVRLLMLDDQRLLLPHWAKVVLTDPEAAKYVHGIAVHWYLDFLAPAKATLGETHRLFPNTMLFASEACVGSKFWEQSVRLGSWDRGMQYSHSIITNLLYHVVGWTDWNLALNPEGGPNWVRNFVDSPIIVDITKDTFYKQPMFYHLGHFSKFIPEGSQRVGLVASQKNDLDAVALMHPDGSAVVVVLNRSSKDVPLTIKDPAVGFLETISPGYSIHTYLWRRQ
Chain of Dual specificity protein kinase CLK4 (Homo sapiens) (Q9HAZ1 whole entry, looked up): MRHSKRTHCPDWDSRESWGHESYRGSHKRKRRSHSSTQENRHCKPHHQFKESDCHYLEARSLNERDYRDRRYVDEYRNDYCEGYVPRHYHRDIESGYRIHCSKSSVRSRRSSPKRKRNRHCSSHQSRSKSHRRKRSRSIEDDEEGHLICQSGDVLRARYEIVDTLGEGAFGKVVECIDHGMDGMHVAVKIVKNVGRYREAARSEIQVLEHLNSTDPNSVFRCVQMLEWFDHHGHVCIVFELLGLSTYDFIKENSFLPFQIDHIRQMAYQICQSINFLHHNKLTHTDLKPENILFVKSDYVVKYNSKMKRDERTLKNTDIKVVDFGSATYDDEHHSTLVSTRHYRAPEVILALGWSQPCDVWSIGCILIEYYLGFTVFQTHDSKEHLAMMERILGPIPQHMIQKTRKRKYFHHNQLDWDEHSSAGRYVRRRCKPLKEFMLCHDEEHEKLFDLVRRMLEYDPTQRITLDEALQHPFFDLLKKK
Chain of Cytochrome P450 2C19 (Homo sapiens) (P33261 whole entry, looked up): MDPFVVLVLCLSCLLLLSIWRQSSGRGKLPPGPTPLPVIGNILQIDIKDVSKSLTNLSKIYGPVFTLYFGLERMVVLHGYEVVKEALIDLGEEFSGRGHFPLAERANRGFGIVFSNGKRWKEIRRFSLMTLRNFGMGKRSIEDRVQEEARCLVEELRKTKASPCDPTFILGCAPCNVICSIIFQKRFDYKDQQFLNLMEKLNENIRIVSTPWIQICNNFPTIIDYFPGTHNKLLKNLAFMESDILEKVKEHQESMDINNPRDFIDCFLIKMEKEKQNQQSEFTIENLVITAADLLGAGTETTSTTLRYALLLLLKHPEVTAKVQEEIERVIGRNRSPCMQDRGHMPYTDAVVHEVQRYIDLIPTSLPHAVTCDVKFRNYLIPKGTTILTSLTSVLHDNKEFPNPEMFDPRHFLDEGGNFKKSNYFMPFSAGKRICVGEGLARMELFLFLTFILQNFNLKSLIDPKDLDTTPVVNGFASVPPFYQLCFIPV
Chain of Cytochrome P450 3A4 (Homo sapiens) (P08684 whole entry, looked up): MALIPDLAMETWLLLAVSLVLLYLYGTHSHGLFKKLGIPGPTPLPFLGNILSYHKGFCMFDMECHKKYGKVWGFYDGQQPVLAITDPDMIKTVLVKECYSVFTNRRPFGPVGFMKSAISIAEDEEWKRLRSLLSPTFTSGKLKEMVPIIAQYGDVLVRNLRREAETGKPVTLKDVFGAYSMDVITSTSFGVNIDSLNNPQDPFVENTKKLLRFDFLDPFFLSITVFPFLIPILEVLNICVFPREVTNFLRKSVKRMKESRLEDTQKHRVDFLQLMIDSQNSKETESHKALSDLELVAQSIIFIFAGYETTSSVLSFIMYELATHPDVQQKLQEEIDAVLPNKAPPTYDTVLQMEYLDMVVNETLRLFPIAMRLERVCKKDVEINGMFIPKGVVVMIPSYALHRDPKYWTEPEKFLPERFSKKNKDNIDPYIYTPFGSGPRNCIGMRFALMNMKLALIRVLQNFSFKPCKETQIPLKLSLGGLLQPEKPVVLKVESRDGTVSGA
Chain of 3',5'-cyclic-AMP phosphodiesterase 4B (Homo sapiens) (Q07343 whole entry, looked up): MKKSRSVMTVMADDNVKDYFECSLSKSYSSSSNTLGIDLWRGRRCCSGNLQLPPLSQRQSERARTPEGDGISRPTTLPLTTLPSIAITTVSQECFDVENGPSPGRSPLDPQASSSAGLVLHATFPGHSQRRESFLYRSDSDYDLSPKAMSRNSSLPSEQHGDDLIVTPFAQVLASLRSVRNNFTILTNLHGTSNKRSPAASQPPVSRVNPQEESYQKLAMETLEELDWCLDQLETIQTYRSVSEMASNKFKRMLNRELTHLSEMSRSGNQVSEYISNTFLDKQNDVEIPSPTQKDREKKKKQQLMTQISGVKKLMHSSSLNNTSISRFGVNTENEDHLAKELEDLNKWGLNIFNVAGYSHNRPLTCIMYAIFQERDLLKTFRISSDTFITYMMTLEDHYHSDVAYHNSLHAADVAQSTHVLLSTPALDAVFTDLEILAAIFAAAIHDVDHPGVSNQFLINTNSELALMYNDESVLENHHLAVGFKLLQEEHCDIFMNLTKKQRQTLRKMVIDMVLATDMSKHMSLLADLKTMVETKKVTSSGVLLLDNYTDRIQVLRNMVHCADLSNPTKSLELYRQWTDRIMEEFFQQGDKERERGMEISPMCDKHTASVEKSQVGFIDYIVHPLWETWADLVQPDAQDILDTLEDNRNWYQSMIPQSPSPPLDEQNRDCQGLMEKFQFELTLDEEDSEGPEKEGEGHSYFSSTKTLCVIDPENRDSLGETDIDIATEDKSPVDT

In the case of `COc1cccc(-c2cncnc2NCc2ccccc2)c1`, the Potency in assay [1] is > 11.4 µM (inactive); in assay [3] it was 5.01 µM (active); in [6], > 46 µM (inactive); in assay [7], > 46 µM (inactive); in [10] it was 0.316 µM (active); in assay [12] it was 1.58 µM (active). The results for the activity change, negative = inhibition in assay [2], in assay [4] and in [15] were -17.1% (inactive), 1.11% (inactive) and 9.98% (inactive), respectively. The activity, negative = inhibition in assay [5] is -9.01% (inactive). Further, the molecule was called inactive in assay [8], in assay [13] and in assay [14]. In addition, the Potency entry in [9], in assay [11], in assay [16] and in assay [17] was “inactive” in each case. The max response came to 12.4% in assay [15] (setting [19]) and 12.8% in assay [15] (setting [20]).

Take `COc1cccc(-c2cncnc2Nc2ccc(F)cc2)c1`: the Potency is > 11.4 µM (inactive) in assay [1]; > 46 µM (inactive) in assay [6]; > 46 µM (inactive) in assay [7]; 0.794 µM (active) in [10]; 0.398 µM (active) in assay [12]. The activity change, negative = inhibition in assay [2] was -13.2% (inactive); in [4] it was 13.9% (inactive); in [15], 9.47% (inactive). Besides, the activity, negative = inhibition in assay [5] is -10.1% (inactive). The call in assay [8] was inactive. In addition, the Potency entry in [11], in assay [18] and in [17] was “inactive” throughout. Moreover, the max response in [15] (setting [19]) was determined as 6.55%; in assay [15] (setting [20]) it was 18.7%.

Turning to `CN(C)Cc1ccccc1-c1cncnc1Nc1ccncc1`, the Potency in assay [1] was > 11.4 µM (inactive); in [6] it was > 46 µM (inactive); in assay [7], > 46 µM (inactive). Moreover, the values for the activity change, negative = inhibition in [2], in [4] and in [15] were -25.5% (inactive), 10.2% (inactive) and 4.9% (inactive), respectively. Moreover, the activity, negative = inhibition in assay [5] is 5.07% (inactive). In assay [8], the call was inactive. The Potency entry in [9], in assay [18], in [16] and in assay [17] was “inactive” in each case. For the same molecule, the max response in assay [15] (setting [19]) came out at 13.6%; in assay [15] (setting [20]), 17.6%.

Take `CN(C)c1ncc2ncc(=O)n(C3CC3)c2n1`: the Potency in assay [1] is > 11.4 µM (inactive); in [3], 3.16 µM (active); in assay [6], > 9.22 µM (inactive); in assay [7], > 46 µM (inactive). Besides, the activity change, negative = inhibition in assay [2] was 0.558% (inactive); in [4], -1.2% (inactive); in assay [15], 7.21% (inactive). Moreover, the activity, negative = inhibition in assay [5] was -11.1% (inactive). Further, in [8], the outcome was inactive. Also, the Potency entry in assay [9], in assay [16] and in assay [17] was “inactive” in each case. In addition, the results for the max response in assay [15] (setting [19]) and in assay [15] (setting [20]) were 15.8% and 22.4%, respectively.

For the molecule `CN(Cc1ccco1)c1ncnc2ccc(-c3cccc(C#N)c3)cc12`, the Potency in [1] was > 11.4 µM (inactive); in assay [3] it was 0.501 µM (active); in assay [6], > 46 µM (inactive); in assay [7], > 46 µM (inactive); in assay [12], 6.31 µM (active). Moreover, the activity change, negative = inhibition was 6.41% (inactive) in assay [2], 19.8% (inactive) in assay [4] and 6.34% (inactive) in assay [15]. Also, the activity, negative = inhibition in [5] is -5.78% (inactive). Moreover, the call in assay [8], in assay [13] and in assay [14] was inactive. Besides, the Potency result in assay [9], in assay [11], in assay [16] and in assay [17] was “inactive” throughout. The max response in assay [15] (setting [19]) was -3.6%; in [15] (setting [20]) it was 2.39%.

`Cn1cc(-c2nc3cnc(N4CCNCC4)nc3n(C)c2=O)c2ccccc21`: the Potency in assay [1] is > 11.4 µM (inactive); in assay [6], > 9.22 µM (inactive); in [7], > 46 µM (inactive). The activity change, negative = inhibition was 4.46% (inactive) in assay [2], 6.17% (inactive) in assay [4] and 6.84% (inactive) in assay [15]. Further, the activity, negative = inhibition in assay [5] is 25.8% (inactive). Moreover, the result in assay [8] was inactive. In addition, the Potency result in assay [9], in assay [11], in assay [18], in [16] and in assay [17] was “inactive” in each case. Further, the max response came out at 11.6% in [15] (setting [19]) and 17.7% in assay [15] (setting [20]).
